In the library only some 9.8% were active in any assay of this set; here they are far more common.
CBFb RUNX1 block = blocks binding between human CBF-beta and RUNX1 | Potency, µM (top dose mostly 59.8 µM), for the others: at the top dose activity, negative = inhibition, most hits filed as inhibitors | AID 1477 | AlphaScreen CBFb-His/RUNX1-biotin binding, biochemical | 230,000 tested, under 10 active; further: % of control where 0% means no effect
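His-tagged CBF-beta and biotinylated RUNX1 (30 nM each) were premixed 20 min at room temperature, exposed to compound for 15 min, then given nickel-chelate and streptavidin AlphaScreen beads (50 ng each). After 90 min, AlphaScreen signal was read.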
HPGD block = inhibitors of human 15-hydroxyprostaglandin dehydrogenase (HPGD) | purified HPGD, NADH fluorescence kinetic, PGE2 substrate | Potency, µM, for the others: top-dose activity change, negative = inhibition, actives largely listed as inhibitors | 150,000 compounds, 4.3% hits; active means well fitted inhibition curve with a large enough effect, not every such curve was filed as active; inconclusive means small, poorly fitted or top-dose-only effect, or another doubt; inactive means no such curve, though single readings can be large or run the other way; further: potency means the concentration at half of the fitted maximal effect; on the % scale 0 is the no-effect control and ±100 the full control effect
Target sequence (P15428 whole entry, looked up): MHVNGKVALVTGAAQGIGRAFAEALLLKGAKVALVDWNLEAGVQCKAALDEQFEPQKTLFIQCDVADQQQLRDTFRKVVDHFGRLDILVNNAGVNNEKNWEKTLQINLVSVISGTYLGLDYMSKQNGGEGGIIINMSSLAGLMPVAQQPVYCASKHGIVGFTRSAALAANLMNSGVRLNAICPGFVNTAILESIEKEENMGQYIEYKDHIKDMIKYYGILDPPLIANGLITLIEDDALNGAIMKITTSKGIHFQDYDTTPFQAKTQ
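NADH formation kinetics: reaction with 30 uM PGE2 and 1 mM NAD+ (final), 20 nM enzyme, Tris-HCl pH 8 with Tween 20, after 15 min compound preincubation at room temperature. Fluorescence change, last versus first of five reads.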
HTT ATP protect = protects HTT-Q103 PC12 cells, measured by ATP. PC12 HTT-Q103 induced, cytoprotection, ATP luminescence, 40 h. AID 1471. 230,000 compounds, 0.14% hits. Potency, µM (doses to about 56.4 µM), inactives show cytoprotection (ATP increase), most hits filed as activators; further: potency means the concentration at half of the fitted maximal effect; % of control where 0% means no effect; nearly all actives have a fitted effect of over 45% in size
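PC12 cells with ecdysone-inducible HTT exon 1 Q103-GFP, induced with 100 nM tebufenozide and co-treated with library compounds in a dose series (1536-well, 1500 cells/well). Cytoprotection read as ATP content by ATPlite luminescence.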
JMJD2E inh = inhibitors of human JMJD2E histone demethylase | B2RXH2 | JMJD2E catalytic domain, FDH-coupled NADH fluorescence (FDH is formaldehyde dehydrogenase) | Potency, µM (titrated, usually from 57.1 µM), inactives show top-dose activity change, negative = inhibition, most hits filed as inhibitors | 230,000 compounds, 1.6% hits; active means well fitted inhibition curve with a large enough effect, not every such curve was filed as active; inconclusive means small, poorly fitted or top-dose-only effect, or another doubt; inactive means no such curve, though single readings can be large or run the other way;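 further: potency means the concentration at half of the fitted maximal effect; 0% = wells with enzyme and -100% = buffer wells without enzyme; nearly all actives have a fitted effect of over 50% in size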
ALDH1A1 block = blocks purified human ALDH1A1 activity; P00352; Purified ALDH1A1, NADH fluorescence, propionaldehyde substrate; Potency, µM (doses to about 75.3 µM), for inactives: top-dose activity, negative = inhibition, most hits filed as inhibitors; 220,000 compounds, 7.3% hits; active means well fitted inhibition curve with a large enough effect, not every such curve was filed as active; inconclusive means small, poorly fitted or top-dose-only effect, or another doubt; inactive means no such curve, though single readings can be large or run the other way;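 further: potency means the concentration at half of the fitted maximal effect; plate controls were no enzyme wells and a reference inhibitor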
Target sequence (P00352 whole entry, looked up): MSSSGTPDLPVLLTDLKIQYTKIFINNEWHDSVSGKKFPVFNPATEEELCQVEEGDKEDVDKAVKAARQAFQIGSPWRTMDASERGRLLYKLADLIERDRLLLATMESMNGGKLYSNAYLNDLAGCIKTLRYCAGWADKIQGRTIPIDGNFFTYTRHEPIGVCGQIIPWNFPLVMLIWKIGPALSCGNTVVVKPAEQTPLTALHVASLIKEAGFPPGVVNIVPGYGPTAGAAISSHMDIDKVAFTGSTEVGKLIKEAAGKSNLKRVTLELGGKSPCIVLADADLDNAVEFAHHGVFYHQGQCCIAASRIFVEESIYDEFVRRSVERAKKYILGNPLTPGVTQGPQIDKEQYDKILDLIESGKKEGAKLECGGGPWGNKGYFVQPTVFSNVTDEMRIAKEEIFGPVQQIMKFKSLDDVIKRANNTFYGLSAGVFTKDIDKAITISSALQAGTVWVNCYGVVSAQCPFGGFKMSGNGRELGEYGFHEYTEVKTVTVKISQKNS
HttQ103 aggreg = mutant huntingtin aggregation inhibition; Potency, µM (highest dose often 46.1 µM), for inactives: top-dose activity change, negative = inhibition, usual class: inhibitors; PC12 HttQ103-GFP aggregates, Acumen cytometry, 40 h; 220,000 compounds, 1.1% hits; further: potency means the concentration at half of the fitted maximal effect; on the % scale 0 is the no-effect control and ±100 the full control effect; nearly all actives have a fitted effect of over 60% in size
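Steps: seed 1500 PC12 HTTQ103-GFP cells/well; add tebufenozide, 100 nM final; add compound titration; add ATPLite reagent; quantify GFP aggregates by laser scanning cytometry.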
* hit, by the source's call; ? = inconclusive; nt = no result given; ! = a repeat was not active; [ ] = remark or other dose. Unless noted, the call rests on the fitted dose curve; in most records, active means well fitted curve in the direction sought with a large enough effect; inconclusive means small, poorly fitted or top-dose-only effect, or another doubt; inactive means no such curve, though single readings can be large; an effect the other way counts as inactive or inconclusive.

SMILES | CBFb RUNX1 block | HPGD block | HTT ATP protect | JMJD2E inh | ALDH1A1 block | HttQ103 aggreg
CCOC(=O)CSc1nc(-c2ccc(OC)cc2)ns1 | 16% | 35µM* | 29%[10 µM] | -7% | 25µM* | 8%
O=C(CNC(=O)c1ccc(S(=O)(=O)N2CCCC2)cc1)N/N=C/c1c(Cl)cccc1Cl | -1% | -16% | -14%[10 µM] | -6% | ? | 11µM*
O=[N+]([O-])c1ccc(O)c(-c2nc(-c3ccccc3)c(-c3cccs3)[nH]2)c1 | -4% | -18% | -57% | -1% | ? | 7.9µM*
O=c1c(O)c(-c2ccc(O)c(O)c2)oc2cc(O)ccc12 | 7%[21.7 µM] | ? | -24%[1.9 µM] | 14µM*! | ? | nt
O=C(CN1N=C(c2ccccc2)CCC1=O)NCc1cccs1 | -9% | nt | nt | -8% | ? | 34%
Cc1ccc(CN(CC(=O)NC2CCCC2)C(=O)CSc2nnc(COc3ccccc3)o2)cc1 | -3% | 28µM* | -21%[10 µM] | 6% | ? | -2%
Cc1cc(C(=O)COC(=O)c2ccc(N)cc2)c(C)n1-c1c(C)n(C)n(-c2ccccc2)c1=O | 3% | nt | 8%[10 µM] | 9% | 5% | 22%
O=C(CSc1nnc(-c2ccncc2)n1CCc1ccccc1)N1CCCC1 | 8% | nt | -10%[10 µM] | 3% | nt | -23%[9.22 µM]
Cc1cc(O)c(/C=N/Nc2ccccc2)c(=O)o1 | 10% | -30% | -9%[10 µM] | -1% | 7.9µM* | -7%
CC(=O)c1ccc(NC(=O)C2CC(=O)N(Cc3ccccc3)C2)cc1 (centres undefined) | 4% | -8% | -6% | -4% | 14µM* | 12%
O=C1N/C(=N/O)S/C1=C/c1cccnc1 | -1% | nt | nt | 11% | -12% | nt
O=C(/C=C/c1ccccc1Cl)NC(=S)Nc1ccccc1C(=O)NC1CCCCC1 | 1% | 28µM* | -14% | 7% | 22µM* | -10%
CC(C)(C)c1cc(NC(=O)CCl)n(-c2ccccc2)n1 | 14% | nt | -20%[10 µM] | 4% | nt | -9%[9.22 µM]
O=C(CSc1ccc(-c2cccs2)nn1)N1CCCCCC1 | 3% | 11µM* | -6%[10 µM] | -6% | -5% | 1%
CCOc1cc(-c2nc(C)c(C(C)=O)n2O)ccc1OCC(=O)Nc1ccccc1 | 0% | nt | -18% | 0% | ? | -4%
O=C(O)c1cc(=O)c2ccccc2[nH]1 | 23%[21.7 µM] | -27% | -17%[1.9 µM] | ? | -5% | nt
Cc1cc(-c2nc(C)c(C(=O)NN)s2)no1 | -4% | nt | -16%[10 µM] | 52% | 10µM* | -9%[9.22 µM]
C(=N\Nc1nc(-c2ccccn2)nc2ccccc12)/c1ccccc1 | -10% | nt | -89%[10 µM] | 8.9µM* | nt | ?
Cc1ccc(-n2nnnc2SCCNS(=O)(=O)c2ccccc2)cc1C | 2% | -6% | -26% | 7% | 5µM* | -26%
O=C(CCS(=O)(=O)c1ccc(Br)cc1)Nc1cc(F)ccc1F | ? | -2% | 4%[10 µM] | -5% | 22µM* | -8%
Cc1ccc(S(=O)(=O)NCC(=O)OCN2C(=O)c3ccccc3C2=O)cc1 | -1% | -6% | -6% | 6% | 4µM* | -10%[9.22 µM]
COC(=O)c1ccsc1NC(=O)CN1C(=O)CCC1=O | -18% | nt | 3%[10 µM] | 3% | nt | -1%[9.22 µM]
CC(C)C(NC(=O)OCc1ccccc1)C(=O)NCc1ccc(C(=O)O)cc1 (centres undefined) | 2% | 0% | -11%[10 µM] | 1% | 11% | 12%
CCOC(=O)/C(C#N)=C/c1c(N2CCN(Cc3ccc4c(c3)OCO4)CC2)nc2c(C)cccn2c1=O | ? | nt | -9%[10 µM] | -4% | 0.71µM* | -18%[9.22 µM]
COc1ccc(Cl)cc1NC(=O)CN(C)CC(=O)Nc1ccccc1N1CCOCC1 | -6% | nt | -97% | -5% | -4% | -12%
SMILES | CBFb RUNX1 block | HPGD block | HTT ATP protect | JMJD2E inh | ALDH1A1 block | HttQ103 aggreg
COC(=O)c1ccc(NC(=S)N2CCN(Cc3ccccc3OC)CC2)cc1 | 2% | nt | -17%[10 µM] | 5% | 5% | 3%[9.22 µM]
COc1cc(NC(=O)c2cc3nc(C)cc(C)n3n2)c(OC)cc1Cl | 0% | ? | 14µM* | ? | ? | nt
CC(=O)c1c(C)[nH]c(C2=NNC(=NC(C)(C)C)SC2)c1C | -10% | nt | -21% | ? | 11µM* | 2%
CCOC(=O)c1cc(-c2ccc(N)cc2)sc1N | -11% | -8% | 32%[10 µM] | -4% | 28µM* | 22%
Cc1ccccc1C(=O)NC(CC(C)C)C(=O)Nc1ccc(S(N)(=O)=O)cc1 (centres undefined) | 8% | nt | -5%[10 µM] | 4% | 11% | 11%
O=C(N/C(=C\c1cccc([N+](=O)[O-])c1)C(=O)N1CCCCC1)c1cccs1 | 6% | -5% | 15%[10 µM] | 1% | 20µM* | 6%
Brc1cc(Cc2nnc(-c3ccccc3)o2)c(Br)s1 | ? | nt | 8%[10 µM] | -10% | -2% | 2%[9.22 µM]
O=c1c(-c2ccccc2)nc2cnc(Oc3cccc(Cl)c3)nc2n1C[C@H]1CCCO1 | nt | nt | -26% | nt | ? | nt
COc1ccc(S(=O)(=O)NCC(c2cccnc2)N2CCN(c3ccc(F)cc3)CC2)cc1C (centres undefined) | -10% | -1% | 28%[10 µM] | 0% | ? | 0%
COc1ccc(-n2c(=S)[nH]c3cc(C(=O)NCCCN4CCCC4=O)ccc3c2=O)c(OC)c1 | 1% | -16% | 4% | -2% | 14µM* | 9%
Cc1cc(NS(=O)(=O)c2ccccc2)cc(Cl)c1O | 7% | -26% | -9% | 8% | 7.1µM* | ?
Cc1ccc(-c2onc3ccc(Cl)cc23)cc1 | 12% | -5% | 20%[0.074 µM] | 14% | -1% | -25%
CCOC(=O)c1c(C)n(-c2ccc(C)cc2)c2c(C(C(C)=O)C(=O)O)c(Br)c(O)c(O)c12 (centres undefined) | -24% | 18µM* | ? | ? | ? | 13µM*
CC(=O)N1c2ccccc2C(=O)C1N1CCCCC1 (centres undefined) | 5% | -17% | 7%[10 µM] | ? | 28µM* | 4%
CC(C)(C)c1ccc(OC2C(O)COC2/C=C/C#Cc2ccccc2)cc1 (centres undefined) | 3%[13.1 µM] | nt | -48%[10 µM] | nt | ? | nt
CC(C)NC(=O)C1CCN(C2CCN(Cc3ccc4cccc(F)c4n3)CC2)CC1 | -10% | nt | 1%[10 µM] | -15% | -10% | -1%[9.22 µM]
Cc1ccccc1CSCC(=O)NCc1ccco1 | -15% | 11µM* | nt | 3% | 16µM* | -1%
Cc1c(C(=O)NN)[nH]c2ccc([N+](=O)[O-])cc12 | -29% | nt | 24%[10 µM] | 44% | 7.9µM* | 3%[9.22 µM]
Cc1ccc(C)c(N2N=C(C(=O)Nc3nccs3)CCC2=O)c1 | 0% | nt | -3%[10 µM] | -4% | 5% | 5%
Cc1cccc(N(Cc2ccccc2)C(=O)CCl)c1 | 9% | nt | nt | -1% | 0.28µM* | ?
C[C@H](NC(=O)Cn1cncn1)c1ccccc1 | -2% | -18% | -13% | 6% | -49% | 11%

Bioassay records (PubChem BioAssay)
